We go through 17 compounds from PubChem BioAssay AID1970 (National Center for Advancing Translational Sciences (NCATS), 2009).

Inconclusive results are not listed. Values without a mark were called inactive. The source made the active and inactive calls. Calls come from the whole dose curve; as a rule, active = well fitted inhibition curve with a large enough effect; inconclusive = small, poorly fitted or top-dose-only effect; inactive = flat fitted curve, though single readings scatter.

Dual specificity protein kinase CLK4 (Homo sapiens), sequence (Q9HAZ1 whole entry, looked up): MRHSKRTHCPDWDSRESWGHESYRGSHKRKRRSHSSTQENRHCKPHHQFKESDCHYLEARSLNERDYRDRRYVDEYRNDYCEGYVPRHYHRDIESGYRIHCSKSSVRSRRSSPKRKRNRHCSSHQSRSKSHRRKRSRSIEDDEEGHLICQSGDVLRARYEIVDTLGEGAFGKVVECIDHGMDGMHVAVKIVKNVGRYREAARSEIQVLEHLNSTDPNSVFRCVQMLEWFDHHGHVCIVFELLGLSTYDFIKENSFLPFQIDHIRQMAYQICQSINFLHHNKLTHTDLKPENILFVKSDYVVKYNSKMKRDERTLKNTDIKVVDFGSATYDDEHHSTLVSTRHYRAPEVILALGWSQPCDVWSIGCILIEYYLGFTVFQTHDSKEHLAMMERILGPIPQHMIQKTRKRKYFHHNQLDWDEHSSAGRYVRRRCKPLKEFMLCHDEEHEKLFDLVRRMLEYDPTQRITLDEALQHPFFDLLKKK

The test addresses Dual specificity protein kinase CLK4 (Homo sapiens) (UniProt Q9HAZ1). Description: Confirmation Assay for Inhibitors of CDC-like Kinase 4 (Kinase-Glo Assay). The following applies: recombinant Clk4, Kinase-Glo ATP depletion luminescence; series mostly up to 47.7 µM; activity, negative = inhibition: at the top concentration. Summed up: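 Read-out was Kinase-Glo luciferase luminescence of ATP left after 4.5 h room-temperature reaction. Final conditions: Clk4 25 nM, ATP 1 uM, RS peptide 100 uM, 25 mM Tris pH 7.5, 10 mM MgCl2, 0.5 mM EGTA, 2.5 mM DTT, 0.01% Triton X-100.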
`CCOC(=O)c1ccc(-c2ccc3ncnc(NCCc4cnc[nH]4)c3c2)o1`: the Potency is 0.0923 µM (active).

`Cc1cccc(-c2ccc3ncnc(NCc4cccc(F)c4)c3c2)c1`: the Potency was 4.47 µM (active). Same read-out and setting: under `CN(Cc1cncn1C)c1ncnc2ccc(-c3ccc4c(c3)OCO4)cc12` stands 0.292 µM (active). Still for that read-out and setting: as for `Cc1cccc(CNc2ncnc3ccc(-c4cccc(Cl)c4)cc23)c1`, the figure is 14.1 µM (active); as for `c1csc(CNc2ncnc3ccc(-c4ccc5c(c4)OCCO5)cc23)c1`, 0.112 µM (active). `c1nc(NCCc2cnc[nH]2)c2ccc(-c3ccc4c(c3)OCO4)cc2n1`: the Potency is 10.6 µM (active). With `Cc1csc(CNc2ncnc3ccc(-c4ccco4)cc23)c1`, the “activity, negative = inhibition” value is -2.38%. Take `Cc1nc(CNc2ncnc3ccc(-c4ccoc4C)cc23)cs1`: the Potency was 0.823 µM (active). On the same count and under the same terms, as for `Cc1csc(CNc2ncnc3ccc(-c4cccc(Cl)c4)cc23)c1`, the figure is 7.94 µM (active); as for `Cc1nc(CN(C)c2ncnc3cc(-c4ccc5c(c4)OCO5)ccc23)cs1`, 5.33 µM (active). On the same count and under the same terms, as for `CN(Cc1ccco1)c1ncnc2ccc(-c3ccoc3)cc12`, the figure is 0.316 µM (active); as for `Fc1cccc(CNc2ncnc3ccc(-c4ccc5c(c4)OCO5)cc23)c1`, 0.1 µM (active); as for `CC(c1ccco1)N(C)c1ncnc2ccc(-c3ccc4c(c3)OCO4)cc12` (configuration not stated), 0.0671 µM (active). On the same count and under the same terms, under `NCCNc1ncnc2ccc(-c3ccc4c(c3)OCO4)cc12` stands 0.0733 µM (active). `COc1cccc(-c2ccc3ncnc(NCc4cccc(C)c4)c3c2)c1`: the Potency was 0.891 µM (active). For `COc1cccc(-c2ccc3ncnc(NCc4ccc5c(c4)OCO5)c3c2)c1`, the Potency was 1.41 µM (active). For the compound `Cc1occc1-c1ccc2ncnc(NCCc3cnc[nH]3)c2c1`, the Potency was 0.519 µM (active).
